The values below come from PubChem BioAssay.

Experiment [1] can be described thus: inhibitors of TNFa-induced NFkB p65 translocation, primary screen, imaging, HUVEC, MLSMR starter and 10KST1 sets (AID 438;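 active means inhibition above 20% together with a positive visual image hit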;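 further: compound added about 3h40 before a 20 min TNFalpha stimulation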;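 on inhibition: signal is the nuclear over cytoplasmic p65 intensity ratio per well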). Conditions: HUVEC TNFa-induced p65 nuclear translocation; cell count: measured here: nuclei count (cytotoxicity indicator), at 2.08 µM; inhibition: at 2 µM, stronger effect = higher value, 0% TNFa-plus-vehicle, 100% no-TNFa wells.
The nature of experiment [2]: inhibitors of mutant huntingtin aggregation, primary screen, imaging, exon1htt(103Q)mCFP cells, high-content imaging (AID 483;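 active means visual image review flags a hit and inhibition of aggregation exceeds 20%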;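 further: compound exposure lasted 3 days before fixation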;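 on nuclei count: percent of the per-plate median nuclei count of sample wells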). Conditions: exon1htt(103Q)mCFP cell line, aggregate imaging, at 2 µM; inhibition of aggregation: stronger effect = higher value; nuclei count: measured here: cell count, toxicity.
Experiment [3] can be described thus: inhibitors of E-selectin induction by TNFa, primary screen, imaging, HUVEC, immunofluorescence, MLSMR starter and 10KST1 sets (AID 487;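 active means visually confirmed hit in the image check and inhibition above 20%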;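 on inhibition: signal is fraction of cell area covered by stained E-selectin grains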;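 on nuclei count: 100% = median nuclei count of all wells on the same plate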). Conditions: HUVEC TNFalpha-induced E-selectin immunofluorescence imaging, at 2 µM; inhibition: stronger effect = higher value; nuclei count: measured here: cell number, toxicity.
Experiment [4] addresses Voltage-gated potassium channel subunit beta-2 (Rattus norvegicus) (UniProt P62483). The experiment is described as follows: KvBeta enzyme negative modulators, primary screen, biochemical, NADPH fluorescence (AID 622;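 active means fluorescence slope higher than the sample average by over 3 SD, cut at about -0.22 in these data, passing the limit was not always enough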;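 further: slope of raw intensity against log time taken from 70 to 1610 s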). Conditions: recombinant KvBeta, 4-cyanobenzaldehyde reduction, at 10 µM, stronger effect = higher value.
Experiment [5] shares this target. Nature of the experiment: KvBeta positive modulators, primary screen, biochemical, NADPH fluorescence (AID 623;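 active means NADPH fluorescence slope more negative than the mean of all samples by about 3 SD, 99.7% confidence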;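 further: fluorescence intensity change per second fitted from 20 to 320 s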). Conditions: Recombinant KvBeta, NADPH fluorescence decrease slope, 10 min; at 10 µM; stronger effect = lower value.
The target in experiment [6] is Alpha-2C adrenergic receptor (Homo sapiens) (UniProt P18825). The experiment is described as follows: modulators of alpha2C/GIRK thallium flux, primary screen, cell-based, HEK293 alpha2C/GIRK1/2 (AID 624).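 Further: slope of fluorescence ratio to pre-addition baseline per second over 15 to 24 s.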 As to conditions: thallium flux BTC fluorescence, at 10 µM, actives lie on both sides.
Chain of Alpha-2C adrenergic receptor (Homo sapiens) (P18825 whole entry, looked up): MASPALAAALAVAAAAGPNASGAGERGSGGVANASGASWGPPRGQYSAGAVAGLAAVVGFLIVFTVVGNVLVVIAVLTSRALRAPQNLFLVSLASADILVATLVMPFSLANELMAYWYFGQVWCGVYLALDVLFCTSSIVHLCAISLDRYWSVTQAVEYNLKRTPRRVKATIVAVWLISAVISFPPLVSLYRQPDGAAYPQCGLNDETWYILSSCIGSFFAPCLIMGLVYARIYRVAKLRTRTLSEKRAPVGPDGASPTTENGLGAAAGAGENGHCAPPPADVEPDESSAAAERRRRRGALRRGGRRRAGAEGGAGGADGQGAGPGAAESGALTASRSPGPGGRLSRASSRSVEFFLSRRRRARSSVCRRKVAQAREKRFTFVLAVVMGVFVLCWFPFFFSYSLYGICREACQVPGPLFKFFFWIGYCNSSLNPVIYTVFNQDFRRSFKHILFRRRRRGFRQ
Experiment [7] can be described thus: inhibitors of Sendai virus-induced IRF3 signaling, primary screen, TLR/RLR signaling modifier project, cell-based, Sendai virus stimulus, luciferase, 10K MLSCN set (AID 602276;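 active means inhibition at or above 50% at 10 µM; inactive means inhibition below 50%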;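 further: firefly luciferase from ISG56 promoter only with Renilla not read in this screen; 0% = Sendai virus plus DMSO and 100% = medium plus DMSO without virus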). As to conditions: HEK293 RL24 IRF3 luciferase reporter, at 10 µM, stronger effect = higher value. Background: In a reporter assay the amount or activity of a reporter protein is the signal.
The nature of experiment [8]: inhibitors of poly I:C-induced TLR3 signaling, primary screen, cell-based, poly I:C stimulus, luciferase, 10K MLSCN set (AID 602277;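 active means inhibition of the reporter signal at or above 50%; inactive means inhibition below 50%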). Conditions: HEK293-TLR3 RL24 IRF3 luciferase reporter, at 10 µM, stronger effect = higher value.

Each structure is given as a SMILES string. Active and inactive are the calls of the source.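 How the source made its calls, unless noted: active means fluorescence slope after compound addition differing from the mean of all screened samples at 99.7% confidence, in either direction; inactive means the rest.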

Chain of Voltage-gated potassium channel subunit beta-2 (Rattus norvegicus) (P62483 whole entry, looked up): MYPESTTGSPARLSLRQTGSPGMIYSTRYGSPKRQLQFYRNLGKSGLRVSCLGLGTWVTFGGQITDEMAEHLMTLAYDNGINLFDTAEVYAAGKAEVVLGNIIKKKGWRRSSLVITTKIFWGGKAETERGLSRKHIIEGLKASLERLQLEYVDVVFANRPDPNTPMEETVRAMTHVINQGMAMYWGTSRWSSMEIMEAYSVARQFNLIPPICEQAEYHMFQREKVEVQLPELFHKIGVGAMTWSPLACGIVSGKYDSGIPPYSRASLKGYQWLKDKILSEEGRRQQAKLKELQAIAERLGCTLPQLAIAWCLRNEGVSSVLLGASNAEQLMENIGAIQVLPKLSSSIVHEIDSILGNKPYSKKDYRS

For `O=C(CSc1nnc2ccccn12)c1ccccc1`, the cell count in experiment [1] is 535. Further, the inhibition (as a rule, the relative decrease from the control value, in per cent) in experiment [1] was 7.7% (inactive); in experiment [3] it was 23.4% (inactive); in experiment [7], -34.1% (inactive); in experiment [8] it was -86.4% (inactive). The inhibition of aggregation in experiment [2] was 2.2% (inactive). The results for the nuclei count in experiment [2] and in experiment [3] were 105% and 70.9%, respectively. Also, the fluorescence slope in experiment [4] was -0.46 (inactive). Besides, the NADPH fluorescence slope in experiment [5] was 4e-05 (inactive). In addition, the slope in experiment [6] is 0.00782 (inactive).
As for `CCCCOc1ccc(S(=O)(=O)n2c(C)nc3ccccc32)cc1`, the cell count in experiment [1] came out at 445. In addition, the inhibition in experiment [1] was -1.5% (inactive); in experiment [3], -286% (inactive); in experiment [7], 9.07% (inactive); in experiment [8], 16.6% (inactive). Moreover, in experiment [2], the inhibition of aggregation is -1.2% (inactive). Besides, the values for the nuclei count in experiment [2] and in experiment [3] were 102% and 113%, respectively. Also, the fluorescence slope in experiment [4] is -0.387 (inactive). Moreover, in experiment [5], the NADPH fluorescence slope is 1.3e-05 (inactive). Further, in experiment [6], the slope is 0.00302 (inactive).
Regarding `COc1cccc(-c2nnc(NC(=O)c3ccccc3Br)o2)c1`, in experiment [1], the cell count was 718. Besides, the inhibition in experiment [1] was -6.9% (inactive); in experiment [3] it was -17.4% (inactive); in experiment [7] it was 4.13% (inactive); in experiment [8], 17.2% (inactive). The inhibition of aggregation in experiment [2] was -5.7% (inactive). In addition, the values for the nuclei count in experiment [2] and in experiment [3] were 110% and 117%, respectively. Also, in experiment [4], the fluorescence slope is -0.421 (inactive). The NADPH fluorescence slope in experiment [5] was -3.3e-05 (inactive). The slope in experiment [6] was 0.00691 (inactive).
Regarding `CCCC1(C(=O)OC)NC(c2cc(OC)c(OC)c(OC)c2)C2C(=O)N(CC)C(=O)C21` (centres undefined), the cell count in experiment [1] came out at 582. Further, the inhibition in experiment [1] was 5.5% (inactive); in experiment [3], -37.6% (inactive); in experiment [7] it was -10.2% (inactive); in experiment [8] it was 2.76% (inactive). For the same molecule, in experiment [2], the inhibition of aggregation is 8.1% (inactive). In addition, the nuclei count came out at 111% in experiment [2] and 110% in experiment [3]. The fluorescence slope in experiment [4] is -0.48 (inactive). Besides, the NADPH fluorescence slope in experiment [5] was 3.3e-05 (inactive). The slope in experiment [6] was 0.0052 (inactive).
For `CCOc1ccc(C(=O)Nc2ccc(N3CCN(C)CC3)cc2)cc1Br`, the cell count in experiment [1] was 434. Also, the inhibition in experiment [1] is 3.4% (inactive); in experiment [3] it was 6.4% (inactive); in experiment [7], -15.1% (inactive); in experiment [8], -22.4% (inactive). In addition, the inhibition of aggregation in experiment [2] is 0.4% (inactive). For the same molecule, the nuclei count was 95.5% in experiment [2] and 89.5% in experiment [3]. In experiment [4], the fluorescence slope is -0.571 (inactive). Moreover, the NADPH fluorescence slope in experiment [5] was -3.6e-05 (inactive). Besides, in experiment [6], the slope is 0.00342 (inactive).
With `CC(C)OC(=O)c1ccc(OC(=O)c2cccnc2)cc1`, the cell count in experiment [1] was determined as 424. Further, the inhibition was 3.3% (inactive) in experiment [1], 12.1% (inactive) in experiment [3], -2.15% (inactive) in experiment [7] and -5.2% (inactive) in experiment [8]. Besides, the inhibition of aggregation in experiment [2] was -5.5% (inactive). Further, the values for the nuclei count in experiment [2] and in experiment [3] were 107% and 104%, respectively. Besides, the fluorescence slope in experiment [4] was -0.429 (inactive). Moreover, the NADPH fluorescence slope in experiment [5] was -6.3e-05 (inactive). Further, in experiment [6], the slope is 0.00544 (inactive).
On to `Cc1ccc(C(=O)N2CCCC(c3nc4c(nnn4Cc4ccccc4)c(=O)[nH]3)C2)cc1` (centres undefined), for which the cell count in experiment [1] worked out at 671. The inhibition in experiment [1] was -6.5% (inactive); in experiment [3], -44.4% (inactive); in experiment [7], 13.8% (inactive); in experiment [8], 21.2% (inactive). In addition, in experiment [2], the inhibition of aggregation was -2.8% (inactive). In addition, the nuclei count in experiment [2] was determined as 118%; in experiment [3], 104%. Moreover, in experiment [4], the fluorescence slope is -0.38 (inactive). Besides, in experiment [5], the NADPH fluorescence slope was -5.9e-05 (inactive). Besides, in experiment [6], the slope is 0.00676 (inactive).
On to `CCOc1ccccc1CN(Cc1ccco1)S(=O)(=O)c1ccc(-n2cnnn2)c(OC)c1`, for which the cell count in experiment [1] stood at 439. Moreover, the inhibition in experiment [1] is 5.7% (inactive); in experiment [3] it was 4.1% (inactive); in experiment [7] it was -53.6% (inactive); in experiment [8], 63.3% (active). Also, the inhibition of aggregation in experiment [2] is 13.2% (inactive). The nuclei count worked out at 99.8% in experiment [2] and 113% in experiment [3]. Also, the fluorescence slope in experiment [4] was -0.519 (inactive). The NADPH fluorescence slope in experiment [5] was -1.2e-05 (inactive). The slope in experiment [6] is 0.00748 (inactive).
`COc1cc2c(=O)n(Cc3ccccc3)c(=O)n(CC(=O)NCc3ccco3)c2cc1OC`: in experiment [1], the cell count is 358. Moreover, the inhibition was 3.5% (inactive) in experiment [1], -319% (inactive) in experiment [3], 23.8% (inactive) in experiment [7] and 21.5% (inactive) in experiment [8]. Also, the inhibition of aggregation in experiment [2] was -3.1% (inactive). Besides, the nuclei count in experiment [2] came out at 107%; in experiment [3] it was 109%. The fluorescence slope in experiment [4] was -0.37 (inactive). Further, the NADPH fluorescence slope in experiment [5] is 9e-06 (inactive). Besides, the slope in experiment [6] was 0.0075 (inactive).
As for `CCOC(=O)c1cnc(SCC)[nH]c1=O`, the cell count in experiment [1] was 436. The inhibition was -11.8% (inactive) in experiment [1], -34.3% (inactive) in experiment [3], 6.7% (inactive) in experiment [7] and 27% (inactive) in experiment [8]. Further, in experiment [2], the inhibition of aggregation was -0.2% (inactive). Moreover, the nuclei count in experiment [2] amounted to 118%; in experiment [3], 117%. Further, the fluorescence slope in experiment [4] was -0.351 (inactive). Moreover, the NADPH fluorescence slope in experiment [5] was -2.9e-05 (inactive). In addition, the slope in experiment [6] is 0.00558 (inactive).
In the case of `CC(Oc1ccccc1)C(=O)NC1CC(C)(C)NC(C)(C)C1` (centres undefined), the cell count in experiment [1] is 386. The inhibition in experiment [1] is 0.2% (inactive); in experiment [3], 13.8% (inactive); in experiment [7], 17.4% (inactive); in experiment [8] it was 26.2% (inactive). Further, the inhibition of aggregation in experiment [2] is 4.3% (inactive). Further, the results for the nuclei count in experiment [2] and in experiment [3] were 89.9% and 102%, respectively. For the same molecule, the fluorescence slope in experiment [4] was -0.261 (inactive). Besides, in experiment [5], the NADPH fluorescence slope is -3.5e-05 (inactive). The slope in experiment [6] is 0.00587 (inactive).
Turning to `CCCc1c(O)nc(SCC(=O)NCCc2ccc(OC)c(OC)c2)[nH]c1=O`, in experiment [1], the cell count was 581. Besides, the inhibition was -10.8% (inactive) in experiment [1], 38.4% (inactive) in experiment [3], 13.2% (inactive) in experiment [7] and 13.9% (inactive) in experiment [8]. The inhibition of aggregation in experiment [2] is 5.3% (inactive). For the same molecule, the nuclei count stood at 73.8% in experiment [2] and 82.7% in experiment [3]. The fluorescence slope in experiment [4] is -0.486 (inactive). In addition, the NADPH fluorescence slope in experiment [5] was -3.3e-05 (inactive). Also, in experiment [6], the slope was 0.00432 (inactive).
Consider `CC1(C)C(c2ccccc2)=NC(c2ccccc2)N1O` (centres undefined), for which, in experiment [1], the cell count stood at 422. The inhibition in experiment [1] was -2.8% (inactive); in experiment [3] it was -22.6% (inactive); in experiment [7], 5.11% (inactive); in experiment [8], 35.3% (inactive). Moreover, the inhibition of aggregation in experiment [2] is 1.2% (inactive). Moreover, the values for the nuclei count in experiment [2] and in experiment [3] were 107% and 113%, respectively. Besides, the fluorescence slope in experiment [4] is -0.428 (inactive). Moreover, the NADPH fluorescence slope in experiment [5] was -3e-05 (inactive). The slope in experiment [6] was 0.0012 (inactive).
As for `CCOc1cc(-c2nc3ccccn3c2NCC2CCCO2)ccc1O` (centres undefined), the cell count in experiment [1] amounted to 406. The inhibition in experiment [1] is -0.9% (inactive); in experiment [3], -97% (inactive); in experiment [7], -9.84% (inactive); in experiment [8] it was -3.91% (inactive). Besides, the inhibition of aggregation in experiment [2] is -2.6% (inactive). In addition, the nuclei count amounted to 94.3% in experiment [2] and 83.1% in experiment [3]. For the same molecule, the fluorescence slope in experiment [4] is -0.091 (active). In experiment [5], the NADPH fluorescence slope was -2.7e-05 (inactive). Also, the slope in experiment [6] was 0.00327 (inactive).
